This note sets out measurements from PubChem BioAssay (NCI).

Structures are written as SMILES. This is part of a sample that, as a whole, favours compounds with a hit. Of some 83,000 tested, about 20% had one in any assay.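 Step 1: grow cells in 96-well plates. Step 2: add test compound at a single concentration. Step 3: incubate 48 h. Step 4: record percent growth.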 A number with no mark means an inactive call. Activity calls are given as the source filed them. Rule for the calls: active = growth percent below 10; inactive = the rest.

Assay in all cases: NCI-60 one-dose screen, 48 h (100 = growth as untreated, 0 = no growth, -100 = all killed)
The subject of assay [1] is T-47D breast. Particulars: 10 µM.
The test system of assay [2] is BT-549 breast. Particulars: 10 µM unless noted.
In assay [3] the test system is MDA-MB-435 melanoma. Particulars: 10 µM unless noted.
For assay [4], the system named is SW-620 colon. The following applies: 10 µM unless noted.
Assay [5] relates to MCF7 breast. The following applies: 10 µM unless noted.
In assay [6] the test system is HCT-116 colon. The following applies: 10 µM unless noted.
Assay [7] concerns HCC-2998 colon. The following applies: 10 µM unless noted.
Assay [8] has as its system KM12 colon. The following applies: 10 µM unless noted.

Take `Cn1c2c(cc(S(=O)(=O)c3ccccc3)c1=O)CCc1c-2cnn1-c1cccc(Cl)c1`: the growth in assay [1] is 64.4%; in assay [2] it was 92.4%; in assay [3], 87.9%; in assay [4] it was 110%; in assay [5], 90.4%; in assay [6], 88.2%. Also, the growth is 111% in assay [7] and 101% in assay [8].

On to `O=c1oc2ccccc2cc1-c1csc(N/N=C/c2cc3ccccc3nc2Cl)n1`, for which the growth is 90.8% in assay [1]; 105% in assay [2]; 95.7% in assay [3]; 106% in assay [4]; 90.7% in assay [5]; 105% in assay [6]. For the same molecule, the values for the growth in assay [7] and in assay [8] were 102% and 100%, respectively.

`C=CC(=O)N1CC2(CCC(n3nc(-c4ccc(Oc5ccccc5)cc4)c4c(N)ncnc43)CC2)C1`: the growth in assay [1] is 14.6%; in assay [2], -69.3% (active); in assay [3], -81.1% (active); in assay [4], 0.371% (active); in assay [5] it was 1.86% (active); in assay [6], -82.7% (active). Further, the growth was -77.8% (active) in assay [7] and -29.1% (active) in assay [8].

As to `O=c1[nH]c(-c2ccncc2)nc2sc3c(c12)CCCCCC3`, the growth was 24.6% in assay [1]; 98.9% in assay [2]; 77.7% in assay [3]; 72.2% in assay [4]; 77.4% in assay [5]; 46.6% in assay [6]. For the same molecule, the results for the growth in assay [7] and in assay [8] were 101% and 84.4%, respectively.

Turning to `O=[N+]([O-])c1ccc(O)c2ncccc12`, the growth in assay [1] is 30.4%; in assay [2], 55.2%; in assay [3], 43.8%; in assay [4], 32.6%; in assay [5], 35.2%; in assay [6] it was 17.1%. The results for the growth in assay [7] and in assay [8] were 51.6% and 35.5%, respectively.

Consider `COc1ccc(OC)c(C2C(C#N)=C(N)Oc3cc(O)ccc32)c1` (configuration not stated), for which the growth was 86.7% in assay [1]; 94.1% in assay [2]; 83.4% in assay [3]; 101% in assay [4]; 99.3% in assay [5]; 96.3% in assay [6]. The growth in assay [7] is 109%; in assay [8], 94%.

Take `CN1CCN(c2ccc3nc(-c4ccc5nc(-c6ccc(C(F)(F)F)cc6)[nH]c5c4)[nH]c3c2)CC1`: the growth in assay [1] is 57.9%; in assay [2], 84.6%; in assay [3], 49.8%; in assay [4] it was 1.32% (active); in assay [5], 4.4% (active); in assay [6] it was 21.1%. The growth in assay [7] is 87.2%; in assay [8], 49.7%.

For the molecule `COc1ccc(Cn2c(Br)c3c(c2-c2cc(OC)c(OC)c(OC)c2)CCc2sc(N)nc2-3)cc1`, the growth in assay [1] is 59.7%; in assay [2], 44.2%; in assay [3], -40.1% (active); in assay [4] it was 19%; in assay [5], 10.1%; in assay [6], 6.12% (active). In addition, the results for the growth in assay [7] and in assay [8] were 12.4% and 27.2%, respectively.

As for `COc1ccccc1/C=C/C(=O)/C=C/c1ccccc1O`, the growth in assay [1] is -37.2% (active); in assay [2], -34.1% (active); in assay [3], -36.3% (active); in assay [4], -80.3% (active); in assay [5] it was -18.6% (active); in assay [6], -93.2% (active). The growth is 4.04% (active) in assay [7] and -93.9% (active) in assay [8].

With `O=C(N/N=C(\CS(=O)(=O)c1ccccc1)c1cc2ccccc2oc1=O)c1ccccc1`, the growth in assay [1] is 101%; in assay [2] it was 104%; in assay [3], 103%; in assay [4], 105%; in assay [5] it was 102%; in assay [6], 112%. In addition, the growth in assay [7] was 106%; in assay [8], 108%.

Regarding `O=C1/C(=C/c2ccc(Oc3ccccc3)cc2)N=C(c2ccccc2)N1CCc1cccs1`, the growth is 83.9% in assay [1]; 74.9% in assay [2]; 89.7% in assay [3]; 80.1% in assay [4]; 81.8% in assay [5]; 57.1% in assay [6]. Moreover, the results for the growth in assay [7] and in assay [8] were 96.6% and 97.6%, respectively.

`ONc1nc(NO)c2[nH]cnc2n1`: the growth was 53.5% in assay [1]; 77.4% in assay [2]; 75.7% in assay [3]; 55% in assay [4]; 90.2% in assay [5]; 46.8% in assay [6]. Moreover, the growth is 121% in assay [7] and 110% in assay [8].

For the molecule `COc1ncnc2c1ncn2C/C(Br)=C(\Br)CCl`, the growth in assay [1] was 1.25% (active); in assay [2], 70.2%; in assay [3], 3.99% (active); in assay [4] it was -73.6% (active); in assay [5], 0.237% (active); in assay [6], -82.3% (active). The growth is 89.8% in assay [7] and -5.61% (active) in assay [8].

As for `Clc1cccc(Cl)c1Nc1ccc2nnc(-c3ccncc3)n2n1`, the growth is 91.3% in assay [1]; 114% in assay [2]; 104% in assay [3]; 102% in assay [4]; 95.2% in assay [5]; 98.9% in assay [6]. Further, the growth in assay [7] was 97.1%; in assay [8], 112%.
